# Screening results: PubChem BioAssay, several laboratories
# An excerpt weighted towards active compounds, which were near 3.2% of everything screened.
# CHT PAM: allosteric activators of human choline transporter CHT. B-score at 10 µM. 310,000 compounds, 0.49% hits. CHT-expressing cells, membrane potential dye, choline EC20; hits give high values; LV-AA mutant CHT in HEK293 cells. AID 488977;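 active means initial fluorescence not abnormally high and integrated response B-score, plate-corrected, over 3 SD above library mean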
# PHOSPHO1 block: PHOSPHO1 (human) inhibition; Q8TCT1; recombinant PHOSPHO1, absorbance phosphatase assay; inhibition, % at 13.3 µM; 290,000 compounds, 1.1% hits; AID 1565; in the data active means inhibition above about 60%
# HDAC3 inh: inhibitors of human histone deacetylase 3. recombinant HDAC3, fluorogenic peptide/trypsin coupled, fluorescence. inhibition, % at 8.3 µM. 320,000 compounds, 0.15% hits. AID 2718; in the data active means inhibition above about 26%, passing the limit was not always enough; inconclusive means no clear call, values can overlap the other calls
# ANO1 block: blocks the mouse calcium-activated chloride channel TMEM16A. HEK293 TMEM16A/YFP iodide influx fluorescence, ionomycin. normalized B-score (activity score, 25-100; higher = stronger inhibition) at 10 µM. AID 588511. Q8BHY3. 310,000 compounds, 1.2% hits;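 active means ratio plate-corrected score three or more library SD toward inhibition, starting fluorescence score within five deviations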;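 further: score derived from kinetic fluorescence span divided by baseline fluorescence per well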
# Target sequence (Q8BHY3 whole entry, looked up): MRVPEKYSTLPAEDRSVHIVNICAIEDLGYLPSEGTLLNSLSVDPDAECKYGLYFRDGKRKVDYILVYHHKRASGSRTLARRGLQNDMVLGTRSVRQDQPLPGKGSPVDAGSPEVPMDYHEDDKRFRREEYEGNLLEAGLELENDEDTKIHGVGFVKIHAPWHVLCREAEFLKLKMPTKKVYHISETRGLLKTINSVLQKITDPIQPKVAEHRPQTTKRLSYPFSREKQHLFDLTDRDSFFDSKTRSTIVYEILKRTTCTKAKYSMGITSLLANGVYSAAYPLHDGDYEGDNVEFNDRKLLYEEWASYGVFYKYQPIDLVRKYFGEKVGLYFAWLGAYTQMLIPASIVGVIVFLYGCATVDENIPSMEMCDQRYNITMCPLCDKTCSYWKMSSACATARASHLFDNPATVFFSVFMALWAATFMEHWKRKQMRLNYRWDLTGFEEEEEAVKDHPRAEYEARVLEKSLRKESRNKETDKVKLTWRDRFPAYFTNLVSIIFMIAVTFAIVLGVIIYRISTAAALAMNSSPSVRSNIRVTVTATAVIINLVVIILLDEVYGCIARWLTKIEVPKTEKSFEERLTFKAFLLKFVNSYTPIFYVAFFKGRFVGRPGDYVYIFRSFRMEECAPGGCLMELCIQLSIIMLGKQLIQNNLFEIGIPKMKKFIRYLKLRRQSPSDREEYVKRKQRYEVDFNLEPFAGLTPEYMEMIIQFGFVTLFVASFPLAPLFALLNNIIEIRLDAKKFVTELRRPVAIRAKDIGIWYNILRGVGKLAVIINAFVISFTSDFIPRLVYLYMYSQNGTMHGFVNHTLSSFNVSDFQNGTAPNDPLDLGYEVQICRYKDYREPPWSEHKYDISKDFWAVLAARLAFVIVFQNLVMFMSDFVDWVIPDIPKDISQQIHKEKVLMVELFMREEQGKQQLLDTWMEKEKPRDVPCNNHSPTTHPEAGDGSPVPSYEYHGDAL
# CHT inh: human CHT choline transport inhibition | B-score at 10 µM | CHT-expressing cells, membrane potential dye, choline response; hits give low values | Q9GZV3 | 310,000 compounds, 0.86% hits | AID 488975;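 active means B-score over 3 SD under the library average, and starting fluorescence ratio not unusually high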;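 further: choline stimulus applied at its EC90 after an EC20 pre-addition; B-score computed on integrated fluorescence ratio after choline addition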
# ANO1 activ: mouse TMEM16A channel activation, primary screen; Q8BHY3; HEK293 TMEM16A/YFP-H148Q/I152L, iodide quench fluorescence; hits give low values; B-score at 10 µM; 340,000 compounds, 0.3% hits;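 active means fluorescence-ratio B-score plate-corrected deviation score at least 3 library SD below zero, with starting fluorescence score within 5 deviations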;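 further: channel opened by trigger with iodide after compound preincubation; score built on the fluorescence ratio of max minus min over baseline; more negative score means more quench and so TMEM16A activation or potentiation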
# CHT block conf: human CHT inhibition, confirmatory screen; CHT-expressing cells, choline membrane potential dye; LV-to-AA substituted CHT, HEK293 cells; CHT activity remaining % of control (hits give low values), % at 10 µM; 2,400 compounds, 70% hits; AID 493221; shares compounds with CHT inh;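 active means choline transporter activity left, mean of duplicates at 10 µM, below buffer-only control mean minus 3 SD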;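 further: depolarization triggered by choline at its EC90 following an EC20 pre-addition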
# HEK293 CHT ctr: counter-screen for CHT inhibitors: effect in parental HEK293 cells; 2,400 compounds, 4% hits; shares compounds with CHT inh; membrane potential dye, choline response; active = decrease or increase beyond buffer ±3SD; membrane potential ratio readout (active if shifted either direction beyond buffer ±3SD; no single direction) at 10 µM;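 further: parental cells lack the transporter so any hit is non-specific; ratio is peak minus trough fluorescence over baseline after EC90 choline challenge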
# Hits are given with their value; . = inactive; ? = inconclusive; / = no result given.
SMILES,CHT PAM,PHOSPHO1 block,HDAC3 inh,ANO1 block,CHT inh,ANO1 activ,CHT block conf,HEK293 CHT ctr
CC(C)Cc1nc2n[nH]c(N)c2c2c1CCC2,.,.,.,.,.,.,/,/
OCCNCC(O)Cn1ccc2ccccc21 (centres undefined),.,.,.,.,.,/,/,/
NC(=O)c1ccccc1NC(=O)CCc1ccccc1,.,.,.,.,.,.,/,/
O=C(CSc1nc2ccccc2s1)Nn1cnnc1,.,.,.,.,.,.,/,/
CC1CCCCC1NC(=O)Cn1nc(-c2ccccc2)ccc1=O (centres undefined),.,.,.,.,-5.37,.,64.2%,.
O=C1/C(=C/c2ccc(O)c([N+](=O)[O-])c2)SC(=S)N1Cc1ccccc1,.,.,.,.,.,.,/,/
CCCCNc1ncnc2c1cnn2-c1ccccc1,.,.,.,.,-5.39,.,.,.
CCOC(=O)c1oc2nc(C(C)C)c3c(c2c1N)CCC3,.,.,.,.,-5.19,.,39.8%,.
S=c1nc(-c2sccc2OCc2ccc(Cl)cc2Cl)[nH][nH]1,.,.,.,.,-5,.,70%,.
CCOc1ccc(OCCC(=O)OCC(=O)Nc2cc(OCC)c(N3CCOCC3)cc2OCC)cc1,.,/,.,.,.,.,/,/
O=C(NCCCN1CCOCC1)c1ccc2c(=O)n(-c3ccc(F)c(Cl)c3)c(=S)[nH]c2c1,.,.,.,.,-11,.,21%,.
O=C(CCN1C(=O)C2C3CC(C(Br)C3Br)C2C1=O)OCC(=O)c1ccccc1 (centres undefined),.,.,.,.,.,.,/,/
O=C(COc1ccccc1)N1CCN(c2nnc(-c3ccccc3)c3ccccc23)CC1,.,.,.,.,-5.21,.,.,.
O=C(Nc1ccc(Cl)cc1)Nc1nnc(-c2ccncc2)s1,.,.,.,.,.,.,/,/
CC(=O)NCC(=O)N(Cc1ccco1)C1(C(=O)NC2CCCCC2)CCCCC1,.,.,.,.,-5.6,.,.,.
COc1ccccc1/C=C/C=N/NC(=O)c1cc(-c2ccc(C)o2)[nH]n1,.,.,.,.,-17.3,.,.,.
CC(C)c1nc(SCC(=O)Nc2ccc([N+](=O)[O-])cc2Br)n[nH]1,.,.,.,.,-5.8,.,.,.
CN(CCO)C(=O)C(c1ccccc1)c1ccccc1,.,.,.,.,.,.,/,/
Cn1c(=NCC(O)COc2ccccc2)sc2ccccc21 (centres undefined),.,.,?,.,-19,.,8.9%,.
Cc1nccn1CC1CCc2c(c3ccccc3n2C)C1=O (centres undefined),.,.,.,.,-6.7,.,7.4%,.
Cc1ccc2c(c1)c(CC(=O)Nc1ccc(C)c(F)c1)c(C(=O)O)n2C,.,.,?,.,-5.4,.,63.3%,.
O=C1ON=C(c2ccccc2)/C1=C/c1ccco1,.,.,.,.,-6.6,.,50%,.
O=C(NCC(=O)N(Cc1ccco1)C(C(=O)NC1CCCC1)c1cccnc1)c1ccco1 (centres undefined),.,/,.,.,.,.,/,/
COc1cc(O)c(C(CCN2CCCC(C)C2)c2ccc(N(C)C)cc2)c(OC)c1 (centres undefined),.,.,.,.,.,.,/,/
CCc1nnc(NC(=O)CSc2ncc(-c3ccccc3)n2C)s1,.,.,.,.,-5.46,.,65.3%,.
SMILES,CHT PAM,PHOSPHO1 block,HDAC3 inh,ANO1 block,CHT inh,ANO1 activ,CHT block conf,HEK293 CHT ctr
COc1ccc(OC)c(S(=O)(=O)N2CCN(CC(O)COc3ccc(C#N)cc3)CC2)c1 (centres undefined),.,.,.,.,.,.,/,/
CCOc1ccc(C2NC(=O)c3sc(=S)n(-c4ccccc4)c3N2)cc1 (centres undefined),.,.,.,.,-4.94,.,.,.
CCCc1cc(NCCN(C)C)n2c(nc3ccccc32)c1C#N,.,.,.,.,-6.06,.,50.8%,.
COc1ccccc1C(=O)OCC(=O)Nc1ccccc1OC(F)F,.,.,.,.,-7.83,.,.,.
O=C(CCCOc1ccccc1)N1CCN(C(=O)c2ccco2)CC1,.,.,.,.,.,.,/,/
CCCCOC(=O)c1ccc(NC(=O)c2cc(Cl)c(Cl)cc2C(=O)O)cc1,.,.,.,.,-5.26,.,61.1%,.
CC12CCC(=O)N1C(C(=O)OCC(=O)Nc1sccc1C#N)CS2 (centres undefined),.,.,.,.,.,.,/,/
COc1ccc(-n2c(Cc3ccccc3)nnc2SCc2ccc([N+](=O)[O-])cc2)cc1,.,.,.,.,.,.,/,/
Cc1ccc(-c2ccc(S(=O)(=O)NCC3CCCO3)cc2)cc1 (centres undefined),.,.,.,.,.,.,/,/
Cc1cccc(NC(=O)CSCC(=O)N(C)CC(=O)Nc2cccc(F)c2)c1,.,/,.,.,.,.,/,/
C/C(=N\OC(=O)NC(C)C)c1sc(-c2ccccc2)nc1C,.,.,.,.,.,.,/,/
Cc1[nH]n(-c2ccc([N+](=O)[O-])cc2)c(=O)c1C=NCCc1ccc(S(N)(=O)=O)cc1,.,.,.,.,.,.,/,/
OC(CNCC#Cc1ccccc1)c1ccccc1 (centres undefined),.,.,.,.,-6.84,.,52.4%,.
CCCCC(=O)Nc1ncc(S(=O)(=O)c2ccc([N+](=O)[O-])cc2)s1,.,.,.,.,.,.,/,/
O=C(COC(=O)c1ccccn1)Nc1c(Cl)cccc1Cl,.,.,.,.,.,.,/,/
COc1cc2c(cc1OC)CN(CC(=O)Nc1ccc(C)cc1)CC2,.,.,.,.,.,.,/,/
CCOCCCNC(=O)/C(C#N)=C/c1ccc([N+](=O)[O-])o1,.,.,.,.,-7.02,.,58.1%,.
COc1ccccc1NC(C#N)c1ccccc1OCc1ccccc1 (centres undefined),.,.,.,.,.,.,/,/
COC(=O)CC/C(O)=C1\C(=O)CC(C)(C)CC1=Nc1ccccc1OC,.,.,.,.,.,.,/,/
CCCCCCn1c(N(CC)CC)nc2c1c(=O)[nH]c(=O)n2C,.,.,.,.,-6.4,.,.,.
CC(C)(C)C(=O)Nc1sc(-c2ccccc2)cc1C(=O)O,.,.,.,.,.,.,/,/
Nc1nnc(-c2ccc(F)cc2)s1,.,.,.,.,.,.,/,/
Cc1ccc(C(=O)CCC(=O)NC2CCCC(C)C2C)cc1 (centres undefined),.,.,.,.,-5.22,.,58.3%,.
N#Cc1nc(Cc2cccc3ccccc23)oc1NCCCN1CCOCC1,.,.,.,.,-5.7,.,69%,.
O=C(NC1CCCCCC1)C1c2ccccc2C(=O)N1Cc1cccs1 (centres undefined),.,.,.,.,.,.,/,/
Cc1ccc(CS(=O)Cc2ccc(C(=O)NCc3cccs3)o2)cc1 (centres undefined),.,.,.,.,.,.,/,/
CC(C)(C)N(NC(=O)Nc1ccccc1)C(=O)c1ccccc1,.,.,.,.,-6.07,.,.,.
COc1ccc(Nc2nc(C)c(-c3ccccc3)s2)cc1,.,.,.,.,-8.48,.,.,.
